# Measured values taken from the supplement of paper PMC6763611.
# Tested on: Plasmodium falciparum NF54
# Test: growth inhibition relative to untreated control; higher = more inhibition
# Conditions: 72 h
# In short: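 Ring-stage P. falciparum NF54 parasites at 1% hematocrit and 1% parasitemia were dispensed at 100 μL/well into dark 96-well half-area plates and given a single dose of test compound at 5 μM or 1 μM for 72 h at 37 °C. Incubation took place in minimal RPMI, either alone or supplemented with the chorismate end-products folate (2.2 μM), pABA (7.3 μM), pHBA (7.3 μM), tyrosine (111 μM), phenylalanine (90 μM) and tryptophan. Growth inhibition was determined with SYBR Green relative to untreated wells, using uninfected erythrocytes for background.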
# [1] = 1 µM, MM + chorismate end-products (CM screening medium)
# [2] = 5 µM, MM + chorismate end-products (CM screening medium)
SMILES,growth inhibition [1] [%],"growth inhibition (1 µM, minimal medium (MM)) [%]",growth inhibition [2] [%],"growth inhibition (5 µM, minimal medium (MM)) [%]"
Nc1ncnc2c1c(Cc1cccc3ccccc13)nn2CC1CCNCC1,18.3,59.9,19.1,< 0
CCNC(=O)C(C)Nc1nc(-c2cccnc2)nc2sc(C)c(C)c12 (centres undefined),5.05,< 0,16.8,31.6
Cc1ccc(NC(=O)c2cc(S(=O)(=O)NC(C)(C)C)ccc2C)nc1,70.6,52.9,93,94.5
Nc1ncnc2c1ncn2[C@@H]1O[C@H](COS(=O)(=O)NC(=O)c2ccccc2O)[C@@H](O)[C@H]1O,32.6,< 0,< 0,< 0
Cc1ccc(Oc2ccc(NC(=O)CNc3ccccc3N3CCCC3=O)cc2)cc1,85.2,87.4,98.3,91.8
CN1CCN(CCCOc2ncc(Nc3ncc(-c4ccc(C(F)(F)F)c(F)c4)nc3C(N)=O)cn2)CC1,> 100,> 100,> 100,93.3
O=C(C1CCN(c2cc(-n3cccc3)ncn2)CC1)N1CCc2ccccc2C1,11.5,5.57,4.91,3.34
N=C(N)c1ccc(OCCCCCOc2ccc(C(=N)N)cc2)cc1,98.6,96.8,99.4,94
NS(=O)(=O)c1cncc(-c2ccc3nccc(-c4cn[nH]c4)c3n2)c1,83.8,> 100,92.8,94.8
NC(CC(=O)c1ccc(Cl)cc1Cl)C(Cl)(Cl)Cl (centres undefined),< 0,11.5,18.3,23
CC(=O)NC[C@H]1CN(c2ccc(N3CCSCC3)c(F)c2)C(=O)O1,21.8,32.5,< 0,< 0
O=C(NC1CCCCC1)N1CCN(Cc2ccc3c(c2)OCO3)CC1,< 0,< 0,< 0,< 0
Cc1ccc(C(=O)Nc2ccc(S(=O)(=O)O)c3cc(S(=O)(=O)O)cc(S(=O)(=O)O)c23)cc1NC(=O)c1cccc(NC(=O)Nc2cccc(C(=O)Nc3cc(C(=O)Nc4ccc(S(=O)(=O)O)c5cc(S(=O)(=O)O)cc(S(=O)(=O)O)c45)ccc3C)c2)c1,< 0,< 0,< 0,12.6
C[C@]1(COc2ccc(N3CCC(Oc4ccc(OC(F)(F)F)cc4)CC3)cc2)Cn2cc([N+](=O)[O-])nc2O1,2.53,3.49,21.9,9.3
CN1CCCC1CCO[C@](C)(c1ccccc1)c1ccc(Cl)cc1 (some centres undefined),96.4,94.5,98,93.3
CNC(=O)c1nn(C)c2c1C(C)(C)Cc1cnc(Nc3ccc(N4CCN(C)CC4)cc3)nc1-2,64.5,73.6,88,87.2
